In article PMC5700166 one finds binding signal data, which are given here for 27 sequences.

Experiment in all cases: protein-binding microarray (PBM); PBM: ~300 nM protein, 6 mM HEPES pH 7.8, 80 mM KCl, 0.5 mM EDTA, 0.5 mM EGTA, 6% glycerol, 35 ng/ul poly-dIdC, 1% milk, 1 h, room temperature; Ap Aiptasia and Nv Nematostella (sea anemones) / Co Capsaspora / Aq Amphimedon (sponge) / Dm Drosophila / Hu human; RHD is the Rel homology domain; high values mean tight binding
Common to all, as to details: dsDNA, one strand shown

For assay [1], the target named is T1, GST-Ap-NF-kB RHD (Exaiptasia pallida (Aiptasia), UniProt A0A913YAJ5 2-422).
T1 sequence: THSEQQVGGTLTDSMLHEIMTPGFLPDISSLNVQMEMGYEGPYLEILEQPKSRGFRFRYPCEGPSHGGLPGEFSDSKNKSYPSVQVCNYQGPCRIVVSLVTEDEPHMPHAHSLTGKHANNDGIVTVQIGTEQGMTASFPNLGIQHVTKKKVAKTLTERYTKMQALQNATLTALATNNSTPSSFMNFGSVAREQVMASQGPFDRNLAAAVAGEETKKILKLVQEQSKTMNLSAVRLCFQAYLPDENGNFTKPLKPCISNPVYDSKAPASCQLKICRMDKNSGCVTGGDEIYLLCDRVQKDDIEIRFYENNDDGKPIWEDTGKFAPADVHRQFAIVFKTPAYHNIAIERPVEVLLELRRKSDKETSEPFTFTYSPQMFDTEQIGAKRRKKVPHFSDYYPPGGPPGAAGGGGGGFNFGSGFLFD

Assay [2] has as its target T2, GST-Nv-NF-kB (Cys allele) (Nematostella vectensis, UniProt E5G601 2-411).
T2 sequence: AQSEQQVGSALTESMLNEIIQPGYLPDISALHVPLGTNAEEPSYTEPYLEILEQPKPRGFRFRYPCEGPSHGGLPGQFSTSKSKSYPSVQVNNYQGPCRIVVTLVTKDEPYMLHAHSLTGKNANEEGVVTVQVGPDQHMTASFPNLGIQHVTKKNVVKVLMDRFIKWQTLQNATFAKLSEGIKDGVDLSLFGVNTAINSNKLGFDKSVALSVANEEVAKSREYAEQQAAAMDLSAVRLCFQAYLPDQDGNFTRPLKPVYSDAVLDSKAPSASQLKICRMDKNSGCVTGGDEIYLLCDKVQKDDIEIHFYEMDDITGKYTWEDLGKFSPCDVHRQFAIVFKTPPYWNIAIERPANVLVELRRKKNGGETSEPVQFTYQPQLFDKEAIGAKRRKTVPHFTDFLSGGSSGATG

The target in assay [3] is T3, GST-Co-NF-kB (Capsaspora owczarzaki, UniProt F1ARL5 200-546).
T3 sequence: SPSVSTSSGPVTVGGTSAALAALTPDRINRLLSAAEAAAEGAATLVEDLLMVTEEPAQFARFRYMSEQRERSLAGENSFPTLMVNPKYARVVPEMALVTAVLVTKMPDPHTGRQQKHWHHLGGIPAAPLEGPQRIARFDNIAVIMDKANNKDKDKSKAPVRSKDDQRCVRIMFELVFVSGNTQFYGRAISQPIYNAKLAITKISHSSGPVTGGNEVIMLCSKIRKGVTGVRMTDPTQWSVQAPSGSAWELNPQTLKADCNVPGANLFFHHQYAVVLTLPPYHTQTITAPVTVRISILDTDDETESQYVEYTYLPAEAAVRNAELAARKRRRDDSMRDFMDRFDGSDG

In assay [4] the target is T4, GST-Dm-Relish (Drosophila melanogaster, UniProt Q94527 99-473).
T4 sequence: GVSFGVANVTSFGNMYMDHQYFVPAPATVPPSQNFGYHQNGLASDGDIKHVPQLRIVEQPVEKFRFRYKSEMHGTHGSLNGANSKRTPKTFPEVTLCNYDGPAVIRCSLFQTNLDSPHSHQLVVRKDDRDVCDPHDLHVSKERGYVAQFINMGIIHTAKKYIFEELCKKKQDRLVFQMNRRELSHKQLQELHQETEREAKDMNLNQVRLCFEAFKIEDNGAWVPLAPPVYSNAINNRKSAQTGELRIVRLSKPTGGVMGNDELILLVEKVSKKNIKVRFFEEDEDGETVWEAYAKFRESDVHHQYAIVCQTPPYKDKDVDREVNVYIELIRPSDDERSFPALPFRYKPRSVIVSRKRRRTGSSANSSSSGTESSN

The target of assay [5] is T5, GST-Aq-NF-kB (Amphimedon queenslandica, UniProt A9Y5G7 2-389).
T5 sequence: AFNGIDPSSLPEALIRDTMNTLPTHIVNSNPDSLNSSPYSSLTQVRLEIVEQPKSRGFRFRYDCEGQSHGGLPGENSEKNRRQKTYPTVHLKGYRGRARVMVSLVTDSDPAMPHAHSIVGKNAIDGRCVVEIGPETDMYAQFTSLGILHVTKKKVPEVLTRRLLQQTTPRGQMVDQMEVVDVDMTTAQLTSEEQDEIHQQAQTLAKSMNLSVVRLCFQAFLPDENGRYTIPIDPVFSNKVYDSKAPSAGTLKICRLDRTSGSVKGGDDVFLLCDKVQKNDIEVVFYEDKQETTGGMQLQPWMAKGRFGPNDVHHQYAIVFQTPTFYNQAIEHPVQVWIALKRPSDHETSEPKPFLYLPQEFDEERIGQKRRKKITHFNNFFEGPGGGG

For “CCGATTAACATCACGCAACCCCCTGATGTTAATCGGGTCTTGATTCGCTTGACGCTGCTG”, the binding signal in assay [1] is 5.37 z-score; in assay [2] it was 3.7 z-score; in assay [3], 2 z-score; in assay [4], 5.08 z-score; in assay [5] it was 3.89 z-score.

For the sequence “CCGATTAACATCAAGGTACCCCCTGATGTTAATCGGGTCTTGATTCGCTTGACGCTGCTG”, the binding signal in assay [1] worked out at 5.83 z-score; in assay [2], 2.82 z-score; in assay [3] it was 4.58 z-score; in assay [4], 2.84 z-score; in assay [5], 3.11 z-score.

Regarding “CCGATTAACATCACAACCCCCCCTGATGTTAATCGGGTCTTGATTCGCTTGACGCTGCTG”, the binding signal was found to be 5.55 z-score in assay [1]; 3.59 z-score in assay [2]; 3.83 z-score in assay [3]; 6.16 z-score in assay [4]; 4.6 z-score in assay [5].

In the case of “CCGATTAACATCAGGGATTCACCTGATGTTAATCGGGTCTTGATTCGCTTGACGCTGCTG”, the binding signal in assay [1] is 5.22 z-score; in assay [2], 4.92 z-score; in assay [3], 1.03 z-score; in assay [4], 9.89 z-score; in assay [5], 5.57 z-score.

As for “CCGATTAACATCAGGGAGATTTGTGATGTTAATCGGGTCTTGATTCGCTTGACGCTGCTG”, the binding signal in assay [1] was found to be 3.21 z-score; in assay [2], 4.56 z-score; in assay [3], 2.54 z-score; in assay [4] it was 1.8 z-score; in assay [5] it was 4.63 z-score.

With “CCGATTAACATCAAGCATCCCCCTGATGTTAATCGGGTCTTGATTCGCTTGACGCTGCTG”, the binding signal in assay [1] is 4.92 z-score; in assay [2], 5.03 z-score; in assay [3] it was 4.28 z-score; in assay [4] it was 3.89 z-score; in assay [5] it was 4.87 z-score.

With “CCGATTAACATCAGAATATCCCATGATGTTAATCGGGTCTTGATTCGCTTGACGCTGCTG”, the binding signal in assay [1] stood at 2.05 z-score; in assay [2], 1.17 z-score; in assay [3], 1.46 z-score; in assay [4], 1.8 z-score; in assay [5], 1.86 z-score.

“CCGATTAACATCAGGGGAAGGACTGATGTTAATCGGGTCTTGATTCGCTTGACGCTGCTG”: the binding signal in assay [1] worked out at 4.32 z-score; in assay [2], 4.53 z-score; in assay [3], 4.12 z-score; in assay [4] it was 8.23 z-score; in assay [5], 5.22 z-score.

As to “CCGATTAACATCACCAATTTCCCTGATGTTAATCGGGTCTTGATTCGCTTGACGCTGCTG”, the binding signal amounted to 3.3 z-score in assay [1]; 4.17 z-score in assay [2]; 3.83 z-score in assay [3]; 1.84 z-score in assay [4]; 3.17 z-score in assay [5].

Turning to “CCGATTAACATCAGGGAATTCACTGATGTTAATCGGGTCTTGATTCGCTTGACGCTGCTG”, the binding signal in assay [1] worked out at 4.74 z-score; in assay [2] it was 5.33 z-score; in assay [3], 3.01 z-score; in assay [4] it was 8.25 z-score; in assay [5] it was 6.46 z-score.

“CCGATTAACATCAAGGTAATCCCTGATGTTAATCGGGTCTTGATTCGCTTGACGCTGCTG”: the binding signal in assay [1] amounted to 4.1 z-score; in assay [2] it was 2.08 z-score; in assay [3], 1.06 z-score; in assay [4], 5.22 z-score; in assay [5], 3.95 z-score.

As for “CCGATTAACATCAAGGGAATACCTGATGTTAATCGGGTCTTGATTCGCTTGACGCTGCTG”, the binding signal in assay [1] stood at 4.61 z-score; in assay [2] it was 4.26 z-score; in assay [3] it was 2.25 z-score; in assay [4], 6.28 z-score; in assay [5], 5.48 z-score.

Regarding “CCGATTAACATCACCGATTTCCCTGATGTTAATCGGGTCTTGATTCGCTTGACGCTGCTG”, the binding signal amounted to 2.92 z-score in assay [1]; 3.79 z-score in assay [2]; 3.27 z-score in assay [3]; 2 z-score in assay [4]; 2.57 z-score in assay [5].

Regarding “CCGATTAACATCAATCACCCCCATGATGTTAATCGGGTCTTGATTCGCTTGACGCTGCTG”, the binding signal in assay [1] worked out at 4.03 z-score; in assay [2], 2.63 z-score; in assay [3] it was 4.35 z-score; in assay [4] it was 1.86 z-score; in assay [5], 3.32 z-score.

Turning to “CCGATTAACATCAGGGTTTTTTATGATGTTAATCGGGTCTTGATTCGCTTGACGCTGCTG”, the binding signal in assay [1] came to 4.39 z-score; in assay [2], 5.06 z-score; in assay [3], 1.36 z-score; in assay [4] it was 5.89 z-score; in assay [5], 6.24 z-score.

As for “CCGATTAACATCAGGGGAGCACCTGATGTTAATCGGGTCTTGATTCGCTTGACGCTGCTG”, the binding signal in assay [1] was 4.77 z-score; in assay [2], 3.52 z-score; in assay [3] it was 3.23 z-score; in assay [4], 4.91 z-score; in assay [5], 4.81 z-score.

With “CCGATTAACATCAGGGGGTGAAATGATGTTAATCGGGTCTTGATTCGCTTGACGCTGCTG”, the binding signal was 3.26 z-score in assay [1]; 3.42 z-score in assay [2]; 6.99 z-score in assay [3]; 3.46 z-score in assay [4]; 3.93 z-score in assay [5].

Regarding “CCGATTAACATCAGTTCCCCCCATGATGTTAATCGGGTCTTGATTCGCTTGACGCTGCTG”, the binding signal in assay [1] is 6.36 z-score; in assay [2] it was 4.32 z-score; in assay [3] it was 8.97 z-score; in assay [4], 3.62 z-score; in assay [5], 3.91 z-score.

Turning to “CCGATTAACATCAGGGATATTTATGATGTTAATCGGGTCTTGATTCGCTTGACGCTGCTG”, the binding signal in assay [1] came out at 2.06 z-score; in assay [2], 2.7 z-score; in assay [3] it was 1.68 z-score; in assay [4], 2.57 z-score; in assay [5], 3.73 z-score.

Take “CCGATTAACATCAACCCCCGGCTTGATGTTAATCGGGTCTTGATTCGCTTGACGCTGCTG”: the binding signal in assay [1] was determined as 4.17 z-score; in assay [2] it was 2.37 z-score; in assay [3], 2.79 z-score; in assay [4] it was 4.35 z-score; in assay [5] it was 2.51 z-score.

Consider “CCGATTAACATCAGGGGATAAAATGATGTTAATCGGGTCTTGATTCGCTTGACGCTGCTG”, for which the binding signal amounted to 4.6 z-score in assay [1]; 5.11 z-score in assay [2]; 7.5 z-score in assay [3]; 3.31 z-score in assay [4]; 4.05 z-score in assay [5].

Take “CCGATTAACATCAGGGAATACCATGATGTTAATCGGGTCTTGATTCGCTTGACGCTGCTG”: the binding signal turned out to be 3.14 z-score in assay [1]; 2.92 z-score in assay [2]; 2.08 z-score in assay [3]; 6.8 z-score in assay [4]; 4.48 z-score in assay [5].

“CCGATTAACATCAACGTATTCCCTGATGTTAATCGGGTCTTGATTCGCTTGACGCTGCTG”: the binding signal stood at 3.17 z-score in assay [1]; 2.78 z-score in assay [2]; 2.86 z-score in assay [3]; 1.41 z-score in assay [4]; 1.85 z-score in assay [5].

Regarding “CCGATTAACATCAATCCCCCCCGTGATGTTAATCGGGTCTTGATTCGCTTGACGCTGCTG”, the binding signal in assay [1] was 6.49 z-score; in assay [2], 4.68 z-score; in assay [3], 7.66 z-score; in assay [4], 6.77 z-score; in assay [5], 5.33 z-score.

For the sequence “CCGATTAACATCAGGGAGATACCTGATGTTAATCGGGTCTTGATTCGCTTGACGCTGCTG”, the binding signal stood at 4 z-score in assay [1]; 4.81 z-score in assay [2]; 1.64 z-score in assay [3]; 4.25 z-score in assay [4]; 7.69 z-score in assay [5].

Take “CCGATTAACATCAAAACAACCCCTGATGTTAATCGGGTCTTGATTCGCTTGACGCTGCTG”: the binding signal in assay [1] was 3.57 z-score; in assay [2], 3.44 z-score; in assay [3], 2.54 z-score; in assay [4], 2.68 z-score; in assay [5], 4.83 z-score.

“CCGATTAACATCAGGGGAGTAAATGATGTTAATCGGGTCTTGATTCGCTTGACGCTGCTG”: the binding signal in assay [1] was 3.1 z-score; in assay [2], 3 z-score; in assay [3] it was 4.51 z-score; in assay [4], 1.91 z-score; in assay [5], 3 z-score.
